PubChem BioAssay (Tox21)
Results filed as inconclusive are left out. Entries that show only a call come without a potency. A number with no mark means an inactive call. The source made the active and inactive calls. Calls come from the whole dose curve; as a rule, active = well fitted curve in the direction sought with a large enough effect in the repeat runs; inconclusive = weak or mixed curves; inactive = no such curve, though single readings can be large; an effect the other way counts as inactive or inconclusive.

experiment: qHTS RealTime-Glo MT Cell Viability Assay in HepG2 cells - 40 hour (AID 1224870); details: RealTime-Glo luminescence; series mostly up to 76.8 µM; note: nearly all actives have a fitted effect of over 50% in size
How it was run: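 HepG2 cells mixed with RealTime-Glo MT reagents (NanoLuc plus cell-permeant prosubstrate) were seeded at 600 cells/well, incubated 5 h at 37 C/5% CO2, then pinned with compounds in DMSO; nonlytic luminescence tracked viability during 40 h treatment.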

SMILES | Potency | activity change, negative = cytotoxic
Cc1cccc(C)c1NC(=O)CN1CCCCCC1 | inactive | –
OCCN(CCO)CCN(CCO)CCO | inactive | –
CCOC(=O)NCCC[Si](OCC)(OCC)OCC | inactive | –
O=C(CCCl)NCc1ccccc1 | inactive | –
O=c1[nH]cnc2c1ncn2[C@@H]1O[C@H](CO)[C@@H](O)[C@H]1O | inactive | –
C=CC1CO1 (configuration not stated) | inactive | –
C[C@]12C(=O)OC(=O)[C@H]1[C@H]1C=C[C@@H]2C1 | inactive | –
NNS(=O)(=O)c1ccc(Oc2ccc(S(=O)(=O)NN)cc2)cc1 | inactive | –
CN1CCN(C2=Nc3cc(F)ccc3Cc3ccccc32)CC1 | inactive | –
Cc1cn([C@@H]2O[C@H](CO)[C@@H](O)[C@@H]2F)c(=O)[nH]c1=O | inactive | –
CCCc1c2oc(C(=O)O)cc(=O)c2cc2c(=O)cc(C(=O)O)n(CC)c12 | inactive | –
Cc1ncc(CO)c(CN)c1O | inactive | –
NC1=NCC2c3ccccc3Cc3ccccc3N12 (configuration not stated) | inactive | –
FC(F)(F)C(Cl)(Cl)Cl | inactive | –
CCCOCCC | inactive | –
Cc1cc2c(s1)Nc1ccccc1N=C2N1CCN(C)CC1 | inactive | –
CCC(=O)Nc1ccc(O)cc1 | inactive | –
CCC/C=C/CO | inactive | –
C[C@@H]1CN(c2c(F)c(F)c3c(=O)c(C(=O)O)cn(C4CC4)c3c2F)C[C@H](C)N1 | – | 1.26% [at 15.8 µM]
CCOC(=O)c1cc(=O)c2c(OCC(COc3cccc4oc(C(=O)OCC)cc(=O)c34)OC(=O)[C@@H](N)CCCCN)cccc2o1 | inactive | –

SMILES | Potency | activity change, negative = cytotoxic
CCc1cc2cc(OC)c(OC)cc2c(Cc2ccccc2)n1 | inactive | –
O=C(O)[C@@H]1CSCN1 | inactive | –
COC(=O)c1ccc2cc(C(=O)OC)ccc2c1 | – | -0.864% [at 15.8 µM]
Cc1ccccc1C(=O)Nc1ccc(C(=O)N2CCCC(O)c3cc(Cl)ccc32)c(C)c1 (configuration not stated) | inactive | –
CCOC(=O)C(Br)c1ccccc1 (configuration not stated) | inactive | –
Cc1ccc([N+](=O)[O-])c(N)c1 | inactive | –
C1CCOC1 | inactive | –
CCCCCCCCCCCCCCCCOP(=O)([O-])OCC[N+](C)(C)C | inactive | –
O=C1CCC(C2CCCCC2)CC1 | inactive | –
CCCCCCCCOC(=O)CCCCCCCCC(=O)OCCCCCCCC | inactive | –
CCCCCCn1c(=O)c2c(ncn2C)n(C)c1=O | inactive | –
CN(C)Cc1ccccc1 | inactive | –
Cc1c(N)cccc1N | inactive | –
N#Cc1ccc(C(c2ccc(C#N)cc2)n2cncn2)cc1 | inactive | –
O=CCCc1ccccc1 | inactive | –
CCN(CC)CC1CCCCN1CC(=O)N1c2ccccc2C(=O)Nc2cccnc21 (configuration not stated) | inactive | –
Cc1ccsc1C(=CCCN1CCC[C@@H](C(=O)O)C1)c1sccc1C | inactive | –
FC(F)(F)c1ccccc1 | inactive | –
O=S(=O)(O)C(F)(F)F | inactive | –

experiment: A CellTox Green Cytotoxicity Assay to monitor cytotoxicity in HEK293 cells - 40 hour (AID 1224871); details: CellTox Green fluorescence; series mostly up to 76.8 µM; note: nearly all actives have a fitted effect of over 45% in size; note: potency is the fitted concentration of half-maximal effect
How it was run: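 Fluorescence intensity, read at 0, 8, 16, 24, 32 and 40 h of compound treatment, reflected dye binding to DNA of dead HEK293 cells; compounds (23 nL, DMSO) were added 5 h after plating cells with reagent.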

SMILES | Potency | cytotoxicity increase
Cc1cccc(C)c1NC(=O)CN1CCCCCC1 | inactive | –
OCCN(CCO)CCN(CCO)CCO | inactive | –
CCOC(=O)NCCC[Si](OCC)(OCC)OCC | inactive | –
O=C(CCCl)NCc1ccccc1 | inactive | –
O=c1[nH]cnc2c1ncn2[C@@H]1O[C@H](CO)[C@@H](O)[C@H]1O | inactive | –
C=CC1CO1 (configuration not stated) | inactive | –
C[C@]12C(=O)OC(=O)[C@H]1[C@H]1C=C[C@@H]2C1 | inactive | –
NNS(=O)(=O)c1ccc(Oc2ccc(S(=O)(=O)NN)cc2)cc1 | inactive | –
CN1CCN(C2=Nc3cc(F)ccc3Cc3ccccc32)CC1 | inactive | –
Cc1cn([C@@H]2O[C@H](CO)[C@@H](O)[C@@H]2F)c(=O)[nH]c1=O | inactive | –
Cc1ncc(CO)c(CN)c1O | inactive | –
NC1=NCC2c3ccccc3Cc3ccccc3N12 (configuration not stated) | inactive | –
FC(F)(F)C(Cl)(Cl)Cl | inactive | –
CCCOCCC | inactive | –
Cc1cc2c(s1)Nc1ccccc1N=C2N1CCN(C)CC1 | inactive | –
CCC(=O)Nc1ccc(O)cc1 | inactive | –
CCC/C=C/CO | inactive | –
C[C@@H]1CN(c2c(F)c(F)c3c(=O)c(C(=O)O)cn(C4CC4)c3c2F)C[C@H](C)N1 | – | -4.55% [at 15.8 µM]
CCOC(=O)c1cc(=O)c2c(OCC(COc3cccc4oc(C(=O)OCC)cc(=O)c34)OC(=O)[C@@H](N)CCCCN)cccc2o1 | inactive | –

SMILES | Potency | cytotoxicity increase
CCc1cc2cc(OC)c(OC)cc2c(Cc2ccccc2)n1 | inactive | –
O=C(O)[C@@H]1CSCN1 | inactive | –
COC(=O)c1ccc2cc(C(=O)OC)ccc2c1 | – | 3.01% [at 15.8 µM]
Cc1ccccc1C(=O)Nc1ccc(C(=O)N2CCCC(O)c3cc(Cl)ccc32)c(C)c1 (configuration not stated) | inactive | –
CCOC(=O)C(Br)c1ccccc1 (configuration not stated) | inactive | –
Cc1ccc([N+](=O)[O-])c(N)c1 | inactive | –
C1CCOC1 | inactive | –
CCCCCCCCCCCCCCCCOP(=O)([O-])OCC[N+](C)(C)C | inactive | –
O=C1CCC(C2CCCCC2)CC1 | 49 µM (active) | –
CCCCCCCCOC(=O)CCCCCCCCC(=O)OCCCCCCCC | inactive | –
CCCCCCn1c(=O)c2c(ncn2C)n(C)c1=O | inactive | –
CN(C)Cc1ccccc1 | inactive | –
Cc1c(N)cccc1N | inactive | –
N#Cc1ccc(C(c2ccc(C#N)cc2)n2cncn2)cc1 | inactive | –
O=CCCc1ccccc1 | inactive | –
CCN(CC)CC1CCCCN1CC(=O)N1c2ccccc2C(=O)Nc2cccnc21 (configuration not stated) | inactive | –
Cc1ccsc1C(=CCCN1CCC[C@@H](C(=O)O)C1)c1sccc1C | inactive | –
FC(F)(F)c1ccccc1 | inactive | –
O=S(=O)(O)C(F)(F)F | inactive | –
